# Source: PubChem BioAssay (NCI)
# About 79,000 compounds went through this panel and 15% of them were active in at least one assay; those are over-represented in the sample as a whole. Unmarked numbers belong to inactive results. Active and inactive are the calls of the source. No stated cut-off is given here; in the data, active means growth inhibition above about 70%; inactive means the rest.
# Experiments:
# [1] = NCI Yeast Anticancer Drug Screen. Data for the rad52 strain (AID 147);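 further: 0% = growth of vehicle-treated control cultures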; conditions: S. cerevisiae rad52 mutant growth inhibition, hits give high values
# Outline: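 Measured: yeast growth inhibition. System: strain with a defined DNA damage repair alteration. Reference: vehicle-treated control cultures.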
# [2] = NCI Yeast Anticancer Drug Screen. Data for the wt1 strain (AID 149);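 further: 0% = growth of vehicle-treated wt1 cultures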; conditions: S. cerevisiae wt1 strain (SPY 50644) growth inhibition, hits give high values
# Outline: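 Readout: yeast growth inhibition, normalised to vehicle controls, in the wt1 strain exposed to test compounds.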
# [3] = NCI Yeast Anticancer Drug Screen. Data for the rad50EPP+ strain (AID 151);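 further: 0% = growth of vehicle-treated control cultures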; conditions: S. cerevisiae rad50 mutant strain, hits give high values
# Outline: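 One strain with a rad50 alteration (rad50EPP+) was compound-treated, its growth then compared to that of vehicle controls.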
# [4] = NCI Yeast Anticancer Drug Screen. Data for the mgt1 strain (AID 153); conditions: S. cerevisiae mgt1 mutant growth inhibition, hits give high values
# Outline: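 After exposure of the mgt1 yeast mutant to compound, growth was measured and reported as inhibition compared with vehicle controls.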
# [5] = NCI Yeast Anticancer Drug Screen. Data for the rad50 strain (AID 155);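 further: 0% = growth of vehicle-only cultures of the same strain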; conditions: S. cerevisiae rad50 strain growth inhibition, hits give high values
# Outline: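 Compounds were tested on a yeast strain with an engineered DNA damage repair alteration; the reported value is growth inhibition normalised to vehicle treatment.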
# [6] = NCI Yeast Anticancer Drug Screen. Data for the mec2-1 strain (AID 157); conditions: S. cerevisiae mec2-1 strain, hits give high values
# Outline: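 Test agents were screened against the mec2-1 yeast strain, with defined DNA repair or cell cycle alteration. Growth was scored as inhibition against vehicle-only controls.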
# [7] = NCI Yeast Anticancer Drug Screen. Data for the rad14 strain (AID 159);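 further: 0% = growth of vehicle-treated control cultures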; conditions: S. cerevisiae rad14 strain growth inhibition, hits give high values
# Outline: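 Compound-treated yeast with a defined DNA-repair lesion; growth inhibition normalised to vehicle-treated cultures.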
# [8] = NCI Yeast Anticancer Drug Screen. Data for the sgs1 mgt1 strain (AID 161);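 further: 0% = growth of cultures given vehicle only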; conditions: S. cerevisiae sgs1 mgt1 strain, hits give high values
# Outline: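 Mutant yeast exposed to compound; growth scored against vehicle-only wells.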
# [9] = NCI Yeast Anticancer Drug Screen. Data for the CLN2oe strain (AID 163);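 further: 0% = growth of vehicle-only control cultures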; conditions: S. cerevisiae CLN2oe strain, hits give high values
# Outline: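 Here, growth inhibition in a cell-cycle-altered yeast strain after compound exposure was quantified against vehicle control growth.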
# [10] = NCI Yeast Anticancer Drug Screen. Data for the cln2 rad14 strain (AID 165);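 further: 0% = growth equal to vehicle treated cultures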; conditions: S. cerevisiae cln2 rad14 strain, hits give high values
# Outline: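 Growth of compound-exposed yeast (cln2 rad14 genotype) measured and expressed as inhibition relative to vehicle.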
# [11] = NCI Yeast Anticancer Drug Screen. Data for the bub3 strain (AID 167); conditions: S. cerevisiae bub3 mutant strain, hits give high values
# Outline: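 Growth of a checkpoint-deficient yeast mutant is measured after compound exposure. Values represent inhibition relative to vehicle.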
# [12] = NCI Yeast Anticancer Drug Screen. Data for the wt2 strain (AID 169);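 further: 0% = growth of vehicle-treated yeast cultures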; conditions: S. cerevisiae wt2 strain growth inhibition, hits give high values
# Outline: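 Genetically defined yeast strains from a DNA-repair/cell-cycle panel were used. Compound-exposed yeast growth was measured, and the inhibition was calculated relative to vehicle treatment.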
# [13] = NCI Yeast Anticancer Drug Screen. Data for the mlh1 strain (AID 171);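 further: 0% = growth of vehicle-treated control cultures of the same strain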; conditions: S. cerevisiae mlh1 strain growth inhibition, hits give high values
# Outline: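 Here the genetically defined yeast mutant is grown with each compound, and the extent to which its growth falls below that of vehicle-exposed cells is reported.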
# [14] = NCI Yeast Anticancer Drug Screen. Data for the sgs1 strain (AID 173);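 further: 0% = growth of vehicle-only control cultures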; conditions: S. cerevisiae sgs1 mutant, hits give high values
# Outline: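 Relative growth inhibition, referenced to vehicle, was determined in a yeast strain with a defined alteration affecting DNA damage repair or cell cycle control after compound exposure.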
# [15] = NCI Yeast Anticancer Drug Screen. Data for the mlh1 rad18 strain (AID 175); conditions: S. cerevisiae mlh1 rad18 strain growth inhibition, hits give high values
# Outline: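 In this whole-cell yeast screen, a strain with altered DNA damage repair is challenged with compound, and its growth is measured against matched vehicle-treated controls.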
# [16] = NCI Yeast Anticancer Drug Screen. Data for the rad18 strain (AID 177); conditions: S. cerevisiae rad18 mutant growth inhibition, hits give high values
# Outline: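 Screen uses a yeast strain with a defined lesion in DNA damage repair; compound effect is read as loss of growth compared to untreated vehicle cultures.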
# [17] = at 5.0 µM (retest, dose inferred, filed as 0.5)
# [18] = at 50.0 µM (retest, dose inferred, filed as 5.0)
structure (smiles),measurement,setting,value
COc1ccc2ccc3ccccc3c2c1C=O,growth inhibition,[1]; at 1.2 µM,-5%
same,growth inhibition,[1]; at 3.7 µM,-5%
same,growth inhibition,[1]; at 11.0 µM,-3%
same,growth inhibition,[1]; at 33.0 µM,0%
same,growth inhibition,[1]; at 100.0 µM,63%
same,growth inhibition,[2]; at 1.2 µM,-3%
same,growth inhibition,[2]; at 3.7 µM,-5%
same,growth inhibition,[2]; at 11.0 µM,-5%
same,growth inhibition,[2]; at 33.0 µM,-4%
same,growth inhibition,[2]; at 100.0 µM,93% (active)
same,growth inhibition,[3]; at 1.2 µM,0%
same,growth inhibition,[3]; at 3.7 µM,2%
same,growth inhibition,[3]; at 11.0 µM,3%
same,growth inhibition,[3]; at 33.0 µM,8%
same,growth inhibition,[3]; at 100.0 µM,25%
same,growth inhibition,[4]; at 1.2 µM,-7%
same,growth inhibition,[4]; at 3.7 µM,-6%
same,growth inhibition,[4]; at 11.0 µM,-7%
same,growth inhibition,[4]; at 33.0 µM,-5%
same,growth inhibition,[4]; at 100.0 µM,74% (active)
same,growth inhibition,[5]; at 1.2 µM,0%
same,growth inhibition,[5]; at 3.7 µM,23%
same,growth inhibition,[5]; [17],9%
same,growth inhibition,[5]; at 11.0 µM,28%
same,growth inhibition,[5]; at 33.0 µM,6%
same,growth inhibition,[5]; [18],64%
same,growth inhibition,[5]; at 50.0 µM,49%
same,growth inhibition,[5]; at 100.0 µM,79% (active)
same,growth inhibition,[6]; at 1.2 µM,-6%
same,growth inhibition,[6]; at 3.7 µM,-6%
same,growth inhibition,[6]; [17],9%
same,growth inhibition,[6]; at 11.0 µM,-6%
same,growth inhibition,[6]; at 33.0 µM,0%
same,growth inhibition,[6]; [18],50%
same,growth inhibition,[6]; at 50.0 µM,13.2%
same,growth inhibition,[6]; at 100.0 µM,96% (active)
same,growth inhibition,[7]; at 1.2 µM,3%
same,growth inhibition,[7]; at 3.7 µM,5%
same,growth inhibition,[7]; at 11.0 µM,5%
same,growth inhibition,[7]; at 33.0 µM,14%
same,growth inhibition,[7]; at 100.0 µM,83% (active)
same,growth inhibition,[8]; [17],7%
same,growth inhibition,[8]; [18],68%
same,growth inhibition,[8]; at 50.0 µM,55.8%
same,growth inhibition,[9]; at 1.2 µM,-6%
same,growth inhibition,[9]; at 3.7 µM,-6%
same,growth inhibition,[9]; at 11.0 µM,-2%
same,growth inhibition,[9]; at 33.0 µM,-2%
same,growth inhibition,[9]; at 100.0 µM,81% (active)
same,growth inhibition,[10]; [17],15%
same,growth inhibition,[10]; [18],16%
same,growth inhibition,[10]; at 50.0 µM,17.6%
same,growth inhibition,[11]; at 1.2 µM,-2%
same,growth inhibition,[11]; at 3.7 µM,0%
same,growth inhibition,[11]; [17],5%
same,growth inhibition,[11]; at 11.0 µM,-5%
same,growth inhibition,[11]; at 33.0 µM,-2%
same,growth inhibition,[11]; [18],11%
same,growth inhibition,[11]; at 50.0 µM,-11.7%
same,growth inhibition,[11]; at 100.0 µM,76% (active)
same,growth inhibition,[12]; at 1.2 µM,-3%
same,growth inhibition,[12]; at 3.7 µM,4%
same,growth inhibition,[12]; at 11.0 µM,-4%
same,growth inhibition,[12]; at 33.0 µM,-4%
same,growth inhibition,[12]; at 100.0 µM,77% (active)
same,growth inhibition,[13]; at 1.2 µM,-6%
same,growth inhibition,[13]; at 3.7 µM,-5%
same,growth inhibition,[13]; at 11.0 µM,-5%
same,growth inhibition,[13]; at 33.0 µM,-6%
same,growth inhibition,[13]; at 100.0 µM,29%
same,growth inhibition,[14]; at 1.2 µM,-4%
same,growth inhibition,[14]; at 3.7 µM,-1%
same,growth inhibition,[14]; at 11.0 µM,4%
same,growth inhibition,[14]; at 33.0 µM,10%
same,growth inhibition,[14]; at 100.0 µM,50%
same,growth inhibition,[15]; [17],14%
same,growth inhibition,[15]; [18],89% (active)
same,growth inhibition,[15]; at 50.0 µM,57.1%
same,growth inhibition,[16]; at 1.2 µM,-2%
same,growth inhibition,[16]; at 3.7 µM,2%
same,growth inhibition,[16]; at 11.0 µM,3%
same,growth inhibition,[16]; at 33.0 µM,9%
same,growth inhibition,[16]; at 100.0 µM,83% (active)
CCc1ncnc2cc(OCC3CO3)c(OC)cc12 (stereo unspecified),growth inhibition,[1]; at 1.2 µM,7%
same,growth inhibition,[1]; at 3.7 µM,46%
same,growth inhibition,[1]; at 11.0 µM,66%
same,growth inhibition,[1]; at 33.0 µM,82% (active)
same,growth inhibition,[1]; at 100.0 µM,87% (active)
same,growth inhibition,[2]; at 1.2 µM,-9%
same,growth inhibition,[2]; at 3.7 µM,8%
same,growth inhibition,[2]; at 11.0 µM,3%
same,growth inhibition,[2]; at 33.0 µM,6%
same,growth inhibition,[2]; at 100.0 µM,20%
same,growth inhibition,[3]; at 1.2 µM,8%
same,growth inhibition,[3]; at 3.7 µM,31%
same,growth inhibition,[3]; at 11.0 µM,31%
same,growth inhibition,[3]; at 33.0 µM,47%
same,growth inhibition,[3]; at 100.0 µM,74% (active)
same,growth inhibition,[4]; at 1.2 µM,-14%
same,growth inhibition,[4]; at 3.7 µM,-8%
same,growth inhibition,[4]; at 11.0 µM,-3%
same,growth inhibition,[4]; at 33.0 µM,22%
same,growth inhibition,[4]; at 100.0 µM,48%
same,growth inhibition,[5]; at 1.2 µM,23%
same,growth inhibition,[5]; at 3.7 µM,44%
same,growth inhibition,[5]; [17],72% (active)
same,growth inhibition,[5]; at 11.0 µM,72% (active)
same,growth inhibition,[5]; at 33.0 µM,85% (active)
same,growth inhibition,[5]; [18],92% (active)
same,growth inhibition,[5]; at 50.0 µM,84.3% (active)
same,growth inhibition,[5]; at 100.0 µM,91% (active)
same,growth inhibition,[6]; at 1.2 µM,2%
same,growth inhibition,[6]; at 3.7 µM,6%
same,growth inhibition,[6]; [17],26%
same,growth inhibition,[6]; at 11.0 µM,22%
same,growth inhibition,[6]; at 33.0 µM,75% (active)
same,growth inhibition,[6]; [18],92% (active)
same,growth inhibition,[6]; at 50.0 µM,89.4% (active)
same,growth inhibition,[6]; at 100.0 µM,91% (active)
same,growth inhibition,[7]; at 1.2 µM,0%
same,growth inhibition,[7]; at 3.7 µM,1%
same,growth inhibition,[7]; at 11.0 µM,46%
same,growth inhibition,[7]; at 33.0 µM,85% (active)
same,growth inhibition,[7]; at 100.0 µM,94% (active)
same,growth inhibition,[8]; [17],79% (active)
same,growth inhibition,[8]; [18],93% (active)
same,growth inhibition,[8]; at 50.0 µM,82.7% (active)
same,growth inhibition,[9]; at 1.2 µM,20%
same,growth inhibition,[9]; at 3.7 µM,15%
same,growth inhibition,[9]; at 11.0 µM,27%
same,growth inhibition,[9]; at 33.0 µM,30%
same,growth inhibition,[9]; at 100.0 µM,52%
same,growth inhibition,[10]; [17],17%
same,growth inhibition,[10]; [18],79% (active)
same,growth inhibition,[10]; at 50.0 µM,79.1% (active)
same,growth inhibition,[11]; at 1.2 µM,17%
same,growth inhibition,[11]; at 3.7 µM,-7%
same,growth inhibition,[11]; [17],10%
same,growth inhibition,[11]; at 11.0 µM,2%
same,growth inhibition,[11]; at 33.0 µM,12%
same,growth inhibition,[11]; [18],47%
same,growth inhibition,[11]; at 50.0 µM,17.9%
same,growth inhibition,[11]; at 100.0 µM,43%
same,growth inhibition,[12]; at 1.2 µM,-26%
same,growth inhibition,[12]; at 3.7 µM,-15%
same,growth inhibition,[12]; at 11.0 µM,-14%
same,growth inhibition,[12]; at 33.0 µM,13%
same,growth inhibition,[12]; at 100.0 µM,72% (active)
same,growth inhibition,[13]; at 1.2 µM,-4%
same,growth inhibition,[13]; at 3.7 µM,-6%
same,growth inhibition,[13]; at 11.0 µM,9%
same,growth inhibition,[13]; at 33.0 µM,14%
same,growth inhibition,[13]; at 100.0 µM,61%
same,growth inhibition,[14]; at 1.2 µM,31%
same,growth inhibition,[14]; at 3.7 µM,53%
same,growth inhibition,[14]; at 11.0 µM,70% (active)
same,growth inhibition,[14]; at 33.0 µM,82% (active)
same,growth inhibition,[14]; at 100.0 µM,91% (active)
same,growth inhibition,[15]; [17],90% (active)
same,growth inhibition,[15]; [18],95% (active)
same,growth inhibition,[15]; at 50.0 µM,81.2% (active)
same,growth inhibition,[16]; at 1.2 µM,73% (active)
same,growth inhibition,[16]; at 3.7 µM,84% (active)
same,growth inhibition,[16]; at 11.0 µM,92% (active)
same,growth inhibition,[16]; at 33.0 µM,91% (active)
same,growth inhibition,[16]; at 100.0 µM,93% (active)
